The labels stand for the following.
T1: RBFOX1 RRM RbFoxmut (Fox-RRM*) (Homo sapiens, UniProt Q9NWB1 109-208, R118D;E147R;N151S;E152T)
T1 sequence: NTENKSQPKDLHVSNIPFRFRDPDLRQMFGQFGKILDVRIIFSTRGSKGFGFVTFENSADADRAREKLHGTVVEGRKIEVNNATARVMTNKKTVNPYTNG

B1: GUCAGCC (DNA:RNA)
RNA: GGGAGACCGGAAUUCAGAUUGUCCGUCAGCCUUAAAUCCCGUCGUAGCCACCA
DNA 1: CAATCTGAATTCCGGTCTCCC
DNA 2: TGGTGGCTACGACGGGATT
B2: GCACGGU (DNA:RNA)
RNA: B1 RNA with U26C, C27A, A28C, C30G, C31U
DNA 1: CAATCTGAATTCCGGTCTCCC
DNA 2: TGGTGGCTACGACGGGATT
B3: CUAAUAG (DNA:RNA)
RNA: B1 RNA with G25C, C27A, G29U, C30A, C31G
DNA 1: CAATCTGAATTCCGGTCTCCC
DNA 2: TGGTGGCTACGACGGGATT
B4: UCCGCGC (DNA:RNA)
RNA: B1 RNA with G25U, U26C, A28G, G29C, C30G
DNA 1: CAATCTGAATTCCGGTCTCCC
DNA 2: TGGTGGCTACGACGGGATT
B5: CAGAAUG (DNA:RNA)
RNA: B1 RNA with G25C, U26A, C27G, G29A, C30U, C31G
DNA 1: CAATCTGAATTCCGGTCTCCC
DNA 2: TGGTGGCTACGACGGGATT
B6: CCCAGAA (DNA:RNA)
RNA: B1 RNA with G25C, U26C, C30A, C31A
DNA 1: CAATCTGAATTCCGGTCTCCC
DNA 2: TGGTGGCTACGACGGGATT
B7: UAGAAUG (DNA:RNA)
RNA: B1 RNA with G25U, U26A, C27G, G29A, C30U, C31G
DNA 1: CAATCTGAATTCCGGTCTCCC
DNA 2: TGGTGGCTACGACGGGATT
B8: CAGAUUG (DNA:RNA)
RNA: B1 RNA with G25C, U26A, C27G, G29U, C30U, C31G
DNA 1: CAATCTGAATTCCGGTCTCCC
DNA 2: TGGTGGCTACGACGGGATT
B9: UAGAAUC (DNA:RNA)
RNA: B1 RNA with G25U, U26A, C27G, G29A, C30U
DNA 1: CAATCTGAATTCCGGTCTCCC
DNA 2: TGGTGGCTACGACGGGATT
B10: UAGAUUG (DNA:RNA)
RNA: B1 RNA with G25U, U26A, C27G, G29U, C30U, C31G
DNA 1: CAATCTGAATTCCGGTCTCCC
DNA 2: TGGTGGCTACGACGGGATT
B11: GAGCACA (DNA:RNA)
RNA: B1 RNA with U26A, C27G, A28C, G29A, C31A
DNA 1: CAATCTGAATTCCGGTCTCCC
DNA 2: TGGTGGCTACGACGGGATT
B12: UGGCUAC (DNA:RNA)
RNA: B1 RNA with G25U, U26G, C27G, A28C, G29U, C30A
DNA 1: CAATCTGAATTCCGGTCTCCC
DNA 2: TGGTGGCTACGACGGGATT
B13: UGGCCCU (DNA:RNA)
RNA: B1 RNA with G25U, U26G, C27G, A28C, G29C, C31U
DNA 1: CAATCTGAATTCCGGTCTCCC
DNA 2: TGGTGGCTACGACGGGATT
B14: CGUCUUG (DNA:RNA)
RNA: GGGAGACCGGAAUUCAGAUUGUCCCGUCUUGUUAAAUCCCGUCGUAGCCACCA
DNA 1: CAATCTGAATTCCGGTCTCCC
DNA 2: TGGTGGCTACGACGGGATT
B15: GUUGGUC (DNA:RNA)
RNA: B1 RNA with C27U, A28G, C30U
DNA 1: CAATCTGAATTCCGGTCTCCC
DNA 2: TGGTGGCTACGACGGGATT
B16: CACCGUC (DNA:RNA)
RNA: B14 RNA with G26A, U27C, U29G, G31C
DNA 1: CAATCTGAATTCCGGTCTCCC
DNA 2: TGGTGGCTACGACGGGATT
B17: GGUCUUG (DNA:RNA)
RNA: B14 RNA with C25G
DNA 1: CAATCTGAATTCCGGTCTCCC
DNA 2: TGGTGGCTACGACGGGATT
B18: ACCAGUC (DNA:RNA)
RNA: B1 RNA with G25A, U26C, C30U
DNA 1: CAATCTGAATTCCGGTCTCCC
DNA 2: TGGTGGCTACGACGGGATT
B19: GGAUUGG (DNA:RNA)
RNA: B14 RNA with C25G, U27A, C28U, U30G
DNA 1: CAATCTGAATTCCGGTCTCCC
DNA 2: TGGTGGCTACGACGGGATT
B20: AGUCUUG (DNA:RNA)
RNA: B14 RNA with C25A
DNA 1: CAATCTGAATTCCGGTCTCCC
DNA 2: TGGTGGCTACGACGGGATT
B21: GGUCGUC (DNA:RNA)
RNA: B14 RNA with C25G, U29G, G31C
DNA 1: CAATCTGAATTCCGGTCTCCC
DNA 2: TGGTGGCTACGACGGGATT
B22: CGUCGUC (DNA:RNA)
RNA: B14 RNA with U29G, G31C
DNA 1: CAATCTGAATTCCGGTCTCCC
DNA 2: TGGTGGCTACGACGGGATT
B23: AGUCGUC (DNA:RNA)
RNA: B14 RNA with C25A, U29G, G31C
DNA 1: CAATCTGAATTCCGGTCTCCC
DNA 2: TGGTGGCTACGACGGGATT
B24: GUCGGUC (DNA:RNA)
RNA: B1 RNA with A28G, C30U
DNA 1: CAATCTGAATTCCGGTCTCCC
DNA 2: TGGTGGCTACGACGGGATT
B25: GUCUUGG (DNA:RNA)
RNA: B1 RNA with A28U, G29U, C30G, C31G
DNA 1: CAATCTGAATTCCGGTCTCCC
DNA 2: TGGTGGCTACGACGGGATT
B26: AGAGUGG (DNA:RNA)
RNA: B14 RNA with C25A, U27A, C28G, U30G
DNA 1: CAATCTGAATTCCGGTCTCCC
DNA 2: TGGTGGCTACGACGGGATT
B27: UCUGGAG (DNA:RNA)
RNA: B14 RNA with C25U, G26C, C28G, U29G, U30A
DNA 1: CAATCTGAATTCCGGTCTCCC
DNA 2: TGGTGGCTACGACGGGATT
B28: AUGUAGG (DNA:RNA)
RNA: B14 RNA with C25A, G26U, U27G, C28U, U29A, U30G
DNA 1: CAATCTGAATTCCGGTCTCCC
DNA 2: TGGTGGCTACGACGGGATT
B29: AUCUCCA (DNA:RNA)
RNA: B1 RNA with G25A, A28U, G29C, C31A
DNA 1: CAATCTGAATTCCGGTCTCCC
DNA 2: TGGTGGCTACGACGGGATT
B30: GAUAAGU (DNA:RNA)
RNA: B1 RNA with U26A, C27U, G29A, C30G, C31U
DNA 1: CAATCTGAATTCCGGTCTCCC
DNA 2: TGGTGGCTACGACGGGATT
B31: GAAUACU (DNA:RNA)
RNA: B1 RNA with U26A, C27A, A28U, G29A, C31U
DNA 1: CAATCTGAATTCCGGTCTCCC
DNA 2: TGGTGGCTACGACGGGATT

Binding signal data for 31 molecules are collected here from article PMC9911399, “Two distinct binding modes provide the RNA-binding protein RbFox with extraordinary sequence specificity”.

Changes are numbered by the printed parent chain; changes in the protein carry UniProt numbers. Whole data set: some 16,000 sequences, median “ka relative to ugcaugu” near 0.096, cut for the highest 2% near 0.35. The sample as a whole holds a higher share of the highest values than the screen did.

In this experiment the target is T1, RBFOX1 RRM RbFoxmut (Fox-RRM*). Description: EMSA; HiTS-Eq, 1 nM pool, 10 min; buffer printed only for the single-RNA assays: 10 mM Tris pH 7.5, 150 mM NaCl, 3.4 mM EDTA, 0.001% NP-40, 30 C. The note with it: tags: His6 N-terminal (pET28a); label: 5' 32P. Summed up:
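Purified RbFox RRM (wild type or mutant) was equilibrated for 10 min in 50 µL with 1 nM of a 5′-radiolabelled pool of RNA with 7 randomized nucleotides, its flanks annealed to DNA oligonucleotides, across increasing protein concentrations. Free RNA was separated by 8% native PAGE, excised, reverse-transcribed, PCR-barcoded and sequenced on an Illumina HiSeq 2500. Relative association constants came from read-count changes of each variant against the control reaction, normalised to the cognate motif.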
Take B1: the binding signal was 0.0902 KA relative to UGCAUGU.

Take B2: the binding signal is 0.289 KA relative to UGCAUGU.

As for B3, the binding signal was 0.0844 KA relative to UGCAUGU.

In the case of B4, the binding signal was 0.0955 KA relative to UGCAUGU.

In the case of B5, the binding signal was 1.17 KA relative to UGCAUGU.

Take B6: the binding signal was 0.0718 KA relative to UGCAUGU.

For the molecule B7, the binding signal is 0.953 KA relative to UGCAUGU.

Turning to B8, the binding signal is 0.225 KA relative to UGCAUGU.

Consider B9, for which the binding signal is 0.125 KA relative to UGCAUGU.

As to B10, the binding signal was 0.194 KA relative to UGCAUGU.

For the molecule B11, the binding signal is 0.0821 KA relative to UGCAUGU.

Regarding B12, the binding signal is 0.0987 KA relative to UGCAUGU.

In the case of B13, the binding signal is 0.0838 KA relative to UGCAUGU.

Take B14: the binding signal was 0.615 KA relative to UGCAUGU.

On to B15, for which the binding signal was 0.164 KA relative to UGCAUGU.

In the case of B16, the binding signal is 0.0639 KA relative to UGCAUGU.

With B17, the binding signal was 0.368 KA relative to UGCAUGU.

Regarding B18, the binding signal is 0.063 KA relative to UGCAUGU.

As for B19, the binding signal was 0.219 KA relative to UGCAUGU.

B20: the binding signal is 0.459 KA relative to UGCAUGU.

Consider B21, for which the binding signal is 0.159 KA relative to UGCAUGU.

In the case of B22, the binding signal is 0.186 KA relative to UGCAUGU.

For B23, the binding signal is 0.117 KA relative to UGCAUGU.

Take B24: the binding signal is 0.171 KA relative to UGCAUGU.

For the molecule B25, the binding signal is 0.403 KA relative to UGCAUGU.

On to B26, for which the binding signal is 0.107 KA relative to UGCAUGU.

With B27, the binding signal is 0.0838 KA relative to UGCAUGU.

In the case of B28, the binding signal was 0.128 KA relative to UGCAUGU.

As to B29, the binding signal was 0.0926 KA relative to UGCAUGU.

For B30, the binding signal is 0.0905 KA relative to UGCAUGU.

Consider B31, for which the binding signal was 0.0832 KA relative to UGCAUGU.
